What was measured:
Experiment in all cases: PBM binding z-score (relative to random genomic background probes); higher = stronger binding; sequences stand for … in GC…GCGATTGACAGCGTAGAATGAAGG
[1] = tested on: LXRa homodimer (NR concentration 270 nM)
Procedure, shortened: (§1)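 Binding buffer was PBS pH 7.4 with 2% milk, 0.02% Triton X-100, 1 mM DTT, 0.2 mg/mL BSA and 0.4 mg/ml salmon testes DNA. In it, ligand-free nuclear receptor dimers were incubated 1 h on custom Agilent 4×180K protein-binding microarrays carrying double-stranded probes. Antibodies against each partner (one per run) detected binding, and z-scores were calculated against random background probes after regression normalization of scanned fluorescence.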

[2] = tested on: LXRb homodimer (NR concentration 270 nM)
Procedure, shortened: as §1

[3] = tested on: PPARg:RXRa (NR concentration 180 nM, RXRa partner concentration 90 nM)
Procedure, shortened: as §1

[4] = tested on: PPARg:RXRa 270nM:90nM, anti-RXR (NR concentration 270 nM, RXRa partner concentration 90 nM)
Procedure, shortened: as §1

[5] = tested on: PPARg:RXRa 30nM:10nM, anti-RXR (NR concentration 30 nM, RXRa partner concentration 10 nM)
Procedure, shortened: as §1

[6] = tested on: PPARg:RXRa 90nM:30nM, anti-RXR (NR concentration 90 nM, RXRa partner concentration 30 nM)
Procedure, shortened: as §1

[7] = tested on: PPARg:RXRa DBDmut IVT, anti-RXR (DBD mutation: RXRa K156A/R161A, NR concentration 270 nM, RXRa partner concentration 90 nM)
Procedure, shortened: as §1

[8] = tested on: LXRa:RXRa (NR concentration 270 nM, RXRa partner concentration 90 nM)
Procedure, shortened: as §1

[9] = tested on: PPARa:RXRa (NR concentration 270 nM, RXRa partner concentration 90 nM)
Procedure, shortened: as §1

| Sequence | PBM binding z-score [1] | PBM binding z-score [2] | PBM binding z-score [3] | PBM binding z-score [4] | PBM binding z-score [5] | PBM binding z-score [6] | PBM binding z-score [7] | PBM binding z-score [8] | PBM binding z-score [9] |
| --- | --- | --- | --- | --- | --- | --- | --- | --- | --- |
| CAAACGAGGTCACGAAAGGTCAAAGTCGAATGAC | 9.67 | 3.56 | 10.1 | 8.71 | 6.72 | 8.74 | 6.75 | – | – |
| CCTTACGGGTCACGAGGTCATAGCACGACGAGCG | 2.73 | 0.62 | 8.56 | 7.55 | 4.61 | 6.67 | 4.66 | 5.89 | – |
| CAAACCAGGTCAAAGGTCAAAGTCGAGCCAACCA | 5.78 | 3.31 | 13.2 | 10.7 | 11.3 | 12 | 6.71 | – | 7.46 |
| CTATGTAGGTTAAGGGAGTCATTCAGTTTGAAAG | -0.134 | – | 4.76 | 4.4 | 1.9 | 3.53 | 6.9 | 0.682 | – |
| CCTAGTTGTTCAGGAGGTCACACACCGGATATGA | 3.87 | 1.61 | 2.04 | 2.98 | 1.11 | 1.87 | 0.958 | 4.36 | – |
| AATACGGGGTCACTAGGCCAGAGTAGGTACGAAT | 2 | 2.47 | – | 8.44 | 5.78 | 7.95 | 5.43 | 6.53 | – |
| ATTTGTAGGTTACATCCGGGTCATTCAGGCTATG | 2.84 | 1.83 | 4.22 | 4.28 | 2.12 | 3.26 | 6.92 | 5.11 | – |
| TGTATGAGGTTAAAGATCAGGGAACGTGGCGTCG | 0.262 | 1.41 | 4.1 | 5.21 | 3 | 4.93 | 0.702 | 3.09 | – |
| CAAACTAGGTCAAGAGGTCAAAGTTCGCTTCCCG | 6.51 | 2.33 | – | 9.13 | 7.44 | 10.1 | 8.34 | 6.59 | – |
| CGTCAAAGTTCAACTAAGGTCACGTAAAGCACGC | 8.57 | 2.98 | 6.26 | 6.88 | 3.49 | 5.51 | 1.14 | – | 6.28 |
| CAAACAAGGTCACCGGAAGGTCAAAGTCCGCATG | 6.36 | 2.43 | 8.84 | 7.81 | 4.78 | 7.17 | 5.54 | – | 6.58 |
| CGAACTACGTCATCCAGGACAGTGAATACATTGA | 0.121 | -0.033 | 0.703 | -0.106 | 0.193 | -0.145 | 0.257 | -0.0453 | – |
| TAGCCTAGGTCATGCGGGACAGTATAGTGTCGGC | 0.386 | -0.0861 | 2.48 | 2.57 | 0.321 | 1.17 | 1.71 | 2.99 | – |
| ATCGAAAGGTCGACGAGGTGAGTAAACACCGTTT | 0.0172 | 0.228 | 2.6 | 3.59 | 1.02 | 2.3 | 0.114 | 3.58 | – |
| CGAACGAGGTCACCAGGACAGTGAAGAGGTTGGA | 0.912 | 0.295 | 8.9 | 7.66 | 5.23 | 6.73 | 5.64 | 5.61 | – |
| CCTTAGGGGTCACTGACAGGTTATAGCATTTGGA | 1.33 | 0.926 | 9.33 | 8.43 | 5.34 | 7.46 | 4.82 | 6.55 | – |
| CCTTAAGGGTCACGAGGTTATAGCACGACGAGCG | 0.987 | 0.697 | 8.45 | 7.7 | 4.56 | 6.73 | 4.16 | 5.92 | – |
| GATACAGGGTCGGCTAGAGGCCAGAGTATGGAAA | -0.632 | -1.28 | 0.561 | 0.616 | -0.167 | 0.215 | -0.804 | 0.191 | – |

| Sequence | PBM binding z-score [1] | PBM binding z-score [2] | PBM binding z-score [3] | PBM binding z-score [4] | PBM binding z-score [5] | PBM binding z-score [6] | PBM binding z-score [7] | PBM binding z-score [8] | PBM binding z-score [9] |
| --- | --- | --- | --- | --- | --- | --- | --- | --- | --- |
| GCTGCTAGGTCAACTGATGGTCACCTAAAGCTCG | 0.787 | 0.117 | 3.2 | 3.59 | 0.832 | 2.56 | 5.16 | 3.3 | – |
| GATACAGGGTCAAGGTCAGAGTACGCGTATTGAT | 1.48 | 0.776 | 7.68 | 6.67 | 4.07 | 5.8 | 2.93 | 5 | – |
| CAAACAAGGTCAAAGGTCAAAGTCGAGCCAACCA | 6.4 | 4.04 | 13.5 | 11 | 13.5 | 13.5 | 6.43 | – | – |
| ACTTAAGGGTCAACGAGGTTATAGCACGCGTATA | 1.86 | 1.21 | 7.09 | 6.95 | 3.18 | 5.51 | 3.78 | 6.42 | – |
| CGAACAAGGTCATTGACAGGACAGTGAATAGTAA | 1.2 | 1.12 | 5.6 | 5.66 | 2.36 | 4.75 | 4.08 | 5.4 | – |
| GGAACGAGGTCAAAGTTGATAGCATCTGTCGACG | 1.61 | 2.26 | – | 8.63 | 8.72 | 9.4 | 6.14 | 5.98 | – |
| GCTTAGGGGTCAAAGGTTATAGCATGAATAGAAT | 1.95 | 2.82 | 11.8 | 9.66 | 9.13 | 10.2 | 5.79 | – | – |
| CCTTAGGGGTCAAGGTTATAGCACGGGTGGTACG | 1.33 | 1.15 | 8.58 | 7.98 | 5.01 | 7.42 | 3.07 | – | – |
| CGTCCAAGGACAATGCTAGGTCAGTGAAAGCATT | 0.593 | -0.885 | – | -0.429 | -0.602 | -0.31 | 0.442 | 0.187 | – |
| CATACAGGGTCGGCTAGGCCAGAGTAGGGACGGC | -0.58 | -0.356 | 0.288 | -0.0886 | -0.643 | -0.513 | -0.787 | 0.0375 | – |
| CGTCTAAGGTCATAGGAGGTCAGTGAAGACAGAT | 5.68 | 1.55 | 6.42 | 6.7 | 3.31 | 5.55 | 3.95 | – | – |
| AGCGAAAGGTCGAGGTGAGTATAGAGAAAGGGAA | -0.189 | -0.246 | 3.81 | 4.31 | 1.4 | 3.37 | 0.228 | 3.18 | – |
| CGTCCAAGGTCACGGTCAGTGAAAGAGACTCGAA | 0.892 | 0.155 | 7.75 | 7.26 | 4.16 | 6.37 | 4.83 | 6.12 | – |
| CAAAATAGGTCACGAAAGGTCAAAGTCGAATGAC | 8.09 | 3.59 | 10.4 | 8.59 | 7.39 | 8.59 | 7.95 | 8.64 | – |
| AGTCAAAGTGCATCTAGGTAACGTAAGATATGCT | -0.289 | -0.415 | 2 | 2.08 | 0.727 | 1.47 | 0.592 | 0.188 | – |
| TATACAGGGTCAAAGGCCAAAGTACGAATGTCGA | 3.06 | 2.44 | 9.55 | 7.98 | 7.57 | 8.54 | 2.77 | 6.59 | – |
| GCTTAAGGGTCAAAGGTTATAGCATGAATAGAAT | 1.93 | 1.36 | 11.7 | 9.09 | 8.73 | 9.85 | 3.81 | 6.57 | – |
| CAAACAAGGTCACAGAGGTCAAAGTCCGTGCGTA | 8.49 | 3.24 | 9.2 | 8.4 | 5.17 | 7.73 | 6.04 | – | – |
